# Source: PubChem BioAssay (EPA / NIEHS)
# Where “and” joins values, the source holds several entries; their conditions need not be identical. Identical values can stand only once. The source holds several records for some structures; these can differ, active in one and inactive in another. Calls of active or inactive are those of the source. The calls were made as follows: active = hit-call score of the fitted dose curve at least 0.9, where 1 is the maximum; inactive = score below 0.9.
# Test: BSK_SAg_Proliferation: Cell Proliferation Assessment in the BioMAP Diversity Plus: SAg Assay (AID 2283095)
# Conditions: primary human HUVEC with PBMC
# Description: BSK_SAg is a cell-based, multiplexed-readout assay that uses umbilical vein endothelium and peripheral blood mononuclear cells, a human vascular primary cell co-culture, with measurements taken at 24 hours after chemical dosing in a 96-well plate.BSK_SAg_Proliferation is an assay component in the BSK_SAg assay. It measures protein content, a form of viability reporter, as detected with absorbance signals by Sulforhodamine staining technology. Data from the assay component BSK_SAg_Proliferation was analyzed into 1 assay endpoint. This assay endpoint, BSK_SAg_Proliferation, was analyzed with bidirectional fitting relative to DMSO as the negative control and baseline of activity. Using a type of viability reporter, measures of total protein for gain or loss-of-signal activity can be used to understand the viability at the cellular-level. Furthermore, this assay endpoint can be referred to as a secondary readout, because this assay has produced multiple assay endpoints where this one serves a viability function. To generalize the intended target to other relatable targets, this assay endpoint is annotated to the cell cycle intended target family, where the subfamily is proliferation.
# The levels of cell surface (or secreted, indicated by the prefix "s") biomarker endpoints were measured by ELISA. Overt cytotoxicity to cells in confluent adherent cultures (all systems other than the BT system) was assessed by measuring total protein levels using sulforhodamine B (SRB) staining in parallel cultures at the time of biomarker measurements, indicated as SRB endpoints. For proliferation assays for adherent cell types, individual cell types are cultured at sub-confluence and relative cell numbers quantified by SRB staining at time points optimized for each system (48 h: 3C and CASM3C systems; 72 h: BT and HDF3CGF systems; 96 h: SAg system). SRB was performed by staining cells with 0.1% SRB after fixation with 10% TCA and reading wells at 560 nm.Viability and proliferation of PBMC (T cells) was quantified by Alamar Blue reduction for the SAg and BT systems. For PBMC viability (referred to as PBMC Cytotoxicity within the assay endpoint names), cells were plated (75,000/well in a 96-well plate) and then chemical samples added for 1 h before addition of activators, SEB and TSST-1 (20 ng/mL final concentration each). Cells were incubated for 90 h. Then, Alamar Blue (20 uL/well) (Invitrogen, Cat DAL1100) was added for 6 h, and the plates were read with a fluorescence microplate reader at 546/580 nm (excitation/emission). For PBMC proliferation, cells were plated and activated as above but incubated for only 16 h prior to addition of Alamar Blue. Plates were read after 6 h.
Structure (SMILES),AC50,outcome
CC(=O)S[C@@H]1CC2=CC(=O)CC[C@]2(C)[C@H]2CC[C@@]3(C)[C@@H](CC[C@@]34CCC(=O)O4)[C@H]12,13.7 µM (active),–
COc1nc(C)nc(NC(=O)NS(=O)(=O)c2ccccc2OCCCl)n1,–,inactive
O=C(O)c1ccccc1,–,inactive
CN(C)C(=O)Nc1ccc(Cl)c(Cl)c1,–,inactive
Oc1ccc(C(c2ccc(O)cc2)C(Cl)(Cl)Cl)cc1,24.1 µM (active),–
CCSC(=O)N(CC(C)C)CC(C)C,–,inactive
CCC(C)OC(=O)N1CCCCC1CCO (stereo not given),–,inactive
CCCCCCC(C)OC(=O)COc1nc(F)c(Cl)c(N)c1Cl (stereo not given),9.53 µM (active),–
CCCOC(=O)c1ccc(C(=O)OCCC)nc1,–,inactive
CCCOC(=O)NCCCN(C)C,–,inactive
C#C[C@]1(O)CC[C@H]2[C@@H]3CCC4=CC(=O)CC[C@@H]4[C@H]3CC[C@@]21CC,–,inactive
O=C(c1ccc(O)cc1O)c1ccc(O)cc1O,20 µM (active),–
O=C(Nc1ccc([N+](=O)[O-])cc1Cl)c1cc(Cl)ccc1O,0.148 µM (active),–
Cc1nn(C)c(Oc2ccccc2)c1C=NOCc1ccc(C(=O)OC(C)(C)C)cc1,8.08 µM (active),–
C[C@]12CC[C@@H]3c4ccc(O)cc4C[C@@H](CCCCCCCCCS(=O)CCCC(F)(F)C(F)(F)F)[C@H]3[C@@H]1CC[C@@H]2O (stereo not given in full),–,inactive
CCOC(=O)c1ccc(O)cc1,–,inactive
CSC(=O)c1cccc2nnsc12,–,inactive
CCN(Cc1c(F)cccc1Cl)c1c([N+](=O)[O-])cc(C(F)(F)F)cc1[N+](=O)[O-],20 µM (active),–
N#CSCSc1nc2ccccc2s1,783 nM (active) and 1.76 µM (active),–
OB(O)O,–,inactive

Structure (SMILES),AC50,outcome
COC(=O)c1ccccc1S(=O)(=O)NC(=O)Nc1nc(OC(F)F)cc(OC(F)F)n1,–,inactive
COCCO,–,inactive
C#CCOC(=O)[C@@H](C)Oc1ccc(Oc2ncc(Cl)cc2F)cc1,–,inactive
N[C@@H](Cc1cc(I)c(Oc2ccc(O)c(I)c2)c(I)c1)C(=O)O,–,inactive
CCCCOC(=O)C(C)Oc1ccc(Oc2ccc(C(F)(F)F)cn2)cc1 (stereo not given),–,inactive
CCC(O)=C1C(=O)CC(C(=O)O)CC1=O (stereo not given),–,inactive
CCCCC(CC)COC(=O)c1ccccc1C(=O)O (stereo not given),–,inactive
CCNc1nc(N)nc(Cl)n1,–,inactive
COC(=O)c1ccc(CNS(C)(=O)=O)cc1S(=O)(=O)NC(=O)Nc1nc(OC)cc(OC)n1,–,inactive
CCN(CC)C(=O)c1cccc(C)c1,–,inactive
COC(=O)c1cccc(C)c1S(=O)(=O)NC(=O)Nc1nc(OCC(F)(F)F)nc(N(C)C)n1,–,inactive
CC(C)(C)[C@@H](O)[C@@H](Cc1ccc(Cl)cc1)n1cncn1,12.6 µM (active),–
CCOC(=O)[C@H](C)Oc1ccc(Oc2nc3ccc(Cl)cc3o2)cc1,–,inactive
S=C(S)NCCNC(=S)S.[Mn+2].[S-]C([S-])=NCCN=C([S-])[S-].[Zn+2],–,inactive
CCCN(CCC)c1c([N+](=O)[O-])cc(C(F)(F)F)c(N)c1[N+](=O)[O-],21 µM (active),–
O=C(c1ccccc1)C1CCCCC1,–,inactive
CCCCC(CC)CN1C(=O)C2C3C=CC(C3)C2C1=O (stereo not given),32.7 µM (active),–
CC(C)CCCCCCc1ccc(O)cc1,5.59 µM (active),–
CCOC(=O)C(C)Oc1ccc(Oc2nc3ccc(Cl)cc3o2)cc1 (stereo not given),32 µM (active),–
CCOC(=O)COc1cc(-n2ncc(C(F)(F)F)c(C)c2=O)c(F)cc1Cl,–,inactive
